Here are results for 13 sequences from PMC11006913.

Holding throughout (assay): PBM; 200 nM protein, PBS
What all share (conditions): dsDNA, one strand shown

The target in assay [1] is NKX2-5 (Homo sapiens, UniProt P52952 125-210, R139K).
Assay [2] addresses T1, NKX2-4 (Homo sapiens, UniProt Q9H2Z4 175-261, P217L).
T1 sequence: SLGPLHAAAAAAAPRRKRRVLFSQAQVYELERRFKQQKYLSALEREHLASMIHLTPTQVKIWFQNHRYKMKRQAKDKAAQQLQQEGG

The target in assay [3] is T2, NKX2-4 (Homo sapiens, UniProt Q9H2Z4 175-261, T231S).
T2 sequence: T1 sequence with L43P, T57S

Assay [4] deals with T3, NKX2-4 (Homo sapiens, UniProt Q9H2Z4 175-261).
T3 sequence: T1 sequence with L43P

The target in assay [5] is T4, NKX2-6 (Homo sapiens, UniProt A6NCS4 118-204, R150C).
T4 sequence: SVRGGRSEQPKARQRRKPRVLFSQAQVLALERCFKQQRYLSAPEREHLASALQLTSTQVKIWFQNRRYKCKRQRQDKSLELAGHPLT

For assay [6], the target named is T5, NKX2-6 (Homo sapiens, UniProt A6NCS4 118-204).
T5 sequence: T4 sequence with C33R

Assay [7] concerns the target T6, NKX2-4 (Homo sapiens, UniProt Q9H2Z4 175-261, R246Q).
T6 sequence: T1 sequence with L43P, R72Q

For assay [8], the target named is T7, NKX2-6 (Homo sapiens, UniProt A6NCS4 118-204, F151L).
T7 sequence: T4 sequence with C33R, F34L

The next assay has as its target NKX3-2 (Homo sapiens, UniProt P78367 192-278, P234S).
Assay [9] deals with NKX2-5 (Homo sapiens, UniProt P52952 125-210).
Assay [10] deals with T8, VENTX (Homo sapiens, UniProt O95231 78-163, R121Q).
T8 sequence: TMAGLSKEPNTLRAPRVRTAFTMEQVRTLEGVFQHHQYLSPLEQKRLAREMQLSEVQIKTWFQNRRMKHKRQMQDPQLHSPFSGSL

The target of assay [11] is T9, VENTX (Homo sapiens, UniProt O95231 78-163).
T9 sequence: T8 sequence with Q44R

Assay [12] has as its target T10, VENTX (Homo sapiens, UniProt O95231 78-163, Y115F).
T10 sequence: T8 sequence with Y38F, Q44R

Changes are numbered by the printed parent chain.

Sequence of NKX2-5 (Homo sapiens, UniProt P52952 125-210, R139K) (P52952 125-210 R139K): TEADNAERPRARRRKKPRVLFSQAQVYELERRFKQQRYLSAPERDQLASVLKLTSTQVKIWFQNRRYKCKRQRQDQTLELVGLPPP
Sequence of NKX2-5 (Homo sapiens, UniProt P52952 125-210) (P52952 125-210): as the sequence (P52952 125-210 R139K) above, with K15R counted along it
Sequence of NKX3-2 (P78367 192-278 P234S): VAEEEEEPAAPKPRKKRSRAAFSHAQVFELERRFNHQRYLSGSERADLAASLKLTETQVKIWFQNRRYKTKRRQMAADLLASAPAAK

Regarding ACACTTAT, the binding signal in the assay with NKX2-5 [1] was 12.7 upbm affinity estimate (log intensity, higher = more binding, comparable within an allelic series); in the assay with NKX2-4 [2], 12.6 upbm affinity estimate (log intensity, higher = more binding, comparable within an allelic series); in the assay with NKX2-4 [3], 12.9 upbm affinity estimate (log intensity, higher = more binding, comparable within an allelic series); with NKX2-4 [4] it was 12.4 upbm affinity estimate (log intensity, higher = more binding, comparable within an allelic series); with NKX2-6 [5] it was 11.9 upbm affinity estimate (log intensity, higher = more binding, comparable within an allelic series); with NKX2-6 [6] it was 13.6 upbm affinity estimate (log intensity, higher = more binding, comparable within an allelic series). In addition, the binding signal with NKX2-4 [7] is 13.1 upbm affinity estimate (log intensity, higher = more binding, comparable within an allelic series); with NKX2-6 [8] it was 11.1 upbm affinity estimate (log intensity, higher = more binding, comparable within an allelic series); with NKX3-2, 12.5 upbm affinity estimate (log intensity, higher = more binding, comparable within an allelic series); with NKX2-5 [9], 12.6 upbm affinity estimate (log intensity, higher = more binding, comparable within an allelic series).
For the sequence GCACTTGA, the binding signal in the assay with NKX2-5 [1] is 13.2 upbm affinity estimate (log intensity, higher = more binding, comparable within an allelic series); with NKX2-4 [2], 12.8 upbm affinity estimate (log intensity, higher = more binding, comparable within an allelic series); in the assay with NKX2-4 [3] it was 13.2 upbm affinity estimate (log intensity, higher = more binding, comparable within an allelic series); with NKX2-4 [4], 12.6 upbm affinity estimate (log intensity, higher = more binding, comparable within an allelic series); with NKX2-6 [5] it was 12.1 upbm affinity estimate (log intensity, higher = more binding, comparable within an allelic series); in the assay with NKX2-6 [6], 13.9 upbm affinity estimate (log intensity, higher = more binding, comparable within an allelic series). The binding signal with NKX2-4 [7] was 13.4 upbm affinity estimate (log intensity, higher = more binding, comparable within an allelic series); in the assay with NKX2-6 [8], 11.4 upbm affinity estimate (log intensity, higher = more binding, comparable within an allelic series); in the assay with NKX2-5 [9], 13.1 upbm affinity estimate (log intensity, higher = more binding, comparable within an allelic series).
For CACTTGAG, the binding signal is 13.3 upbm affinity estimate (log intensity, higher = more binding, comparable within an allelic series) in the assay with NKX2-5 [1]; 12.9 upbm affinity estimate (log intensity, higher = more binding, comparable within an allelic series) in the assay with NKX2-4 [2]; 13.3 upbm affinity estimate (log intensity, higher = more binding, comparable within an allelic series) with NKX2-4 [3]; 12.8 upbm affinity estimate (log intensity, higher = more binding, comparable within an allelic series) in the assay with NKX2-4 [4]; 12.1 upbm affinity estimate (log intensity, higher = more binding, comparable within an allelic series) with NKX2-6 [5]; 14 upbm affinity estimate (log intensity, higher = more binding, comparable within an allelic series) with NKX2-6 [6]. For the same sequence, the binding signal in the assay with NKX2-4 [7] was 13.5 upbm affinity estimate (log intensity, higher = more binding, comparable within an allelic series); with NKX2-6 [8] it was 11.3 upbm affinity estimate (log intensity, higher = more binding, comparable within an allelic series); with NKX2-5 [9], 13.2 upbm affinity estimate (log intensity, higher = more binding, comparable within an allelic series).
On to GTCAAGTA, for which the binding signal in the assay with NKX2-5 [1] was 12.3 upbm affinity estimate (log intensity, higher = more binding, comparable within an allelic series); with NKX2-4 [2], 12.5 upbm affinity estimate (log intensity, higher = more binding, comparable within an allelic series); with NKX2-4 [3], 12.8 upbm affinity estimate (log intensity, higher = more binding, comparable within an allelic series); with NKX2-4 [4], 12.3 upbm affinity estimate (log intensity, higher = more binding, comparable within an allelic series); with NKX2-6 [6] it was 13.4 upbm affinity estimate (log intensity, higher = more binding, comparable within an allelic series); in the assay with NKX2-4 [7], 13 upbm affinity estimate (log intensity, higher = more binding, comparable within an allelic series). The binding signal is 10.5 upbm affinity estimate (log intensity, higher = more binding, comparable within an allelic series) in the assay with NKX2-6 [8] and 12.2 upbm affinity estimate (log intensity, higher = more binding, comparable within an allelic series) with NKX2-5 [9].
CACTTCAG: the binding signal in the assay with NKX2-5 [1] was 12.4 upbm affinity estimate (log intensity, higher = more binding, comparable within an allelic series); with NKX2-4 [2] it was 12.6 upbm affinity estimate (log intensity, higher = more binding, comparable within an allelic series); in the assay with NKX2-4 [3] it was 12.9 upbm affinity estimate (log intensity, higher = more binding, comparable within an allelic series); with NKX2-4 [4] it was 12.4 upbm affinity estimate (log intensity, higher = more binding, comparable within an allelic series); with NKX2-6 [6], 13.4 upbm affinity estimate (log intensity, higher = more binding, comparable within an allelic series); with NKX2-4 [7], 13.1 upbm affinity estimate (log intensity, higher = more binding, comparable within an allelic series). For the same sequence, the binding signal with NKX2-6 [8] was 10.8 upbm affinity estimate (log intensity, higher = more binding, comparable within an allelic series); with NKX2-5 [9], 12.3 upbm affinity estimate (log intensity, higher = more binding, comparable within an allelic series).
Turning to CACTTCAA, the binding signal with NKX2-5 [1] is 12.4 upbm affinity estimate (log intensity, higher = more binding, comparable within an allelic series); with NKX2-4 [2], 12.6 upbm affinity estimate (log intensity, higher = more binding, comparable within an allelic series); in the assay with NKX2-4 [3] it was 13 upbm affinity estimate (log intensity, higher = more binding, comparable within an allelic series); in the assay with NKX2-4 [4] it was 12.5 upbm affinity estimate (log intensity, higher = more binding, comparable within an allelic series); with NKX2-6 [5], 11.6 upbm affinity estimate (log intensity, higher = more binding, comparable within an allelic series); with NKX2-4 [7], 13.1 upbm affinity estimate (log intensity, higher = more binding, comparable within an allelic series). The binding signal is 10.9 upbm affinity estimate (log intensity, higher = more binding, comparable within an allelic series) in the assay with NKX2-6 [8] and 12.4 upbm affinity estimate (log intensity, higher = more binding, comparable within an allelic series) in the assay with NKX2-5 [9].
As for CATGCGCC, the binding signal in the assay with NKX2-5 [1] is 8.86 upbm affinity estimate (log intensity, higher = more binding, comparable within an allelic series); with NKX2-5 [9], 8.85 upbm affinity estimate (log intensity, higher = more binding, comparable within an allelic series).
Turning to CTGGCCAG, the binding signal with NKX2-5 [1] was 8.81 upbm affinity estimate (log intensity, higher = more binding, comparable within an allelic series); in the assay with VENTX [10], 8.26 upbm affinity estimate (log intensity, higher = more binding, comparable within an allelic series); in the assay with VENTX [11] it was 8.37 upbm affinity estimate (log intensity, higher = more binding, comparable within an allelic series); in the assay with VENTX [12] it was 8.37 upbm affinity estimate (log intensity, higher = more binding, comparable within an allelic series); with NKX2-5 [9], 8.9 upbm affinity estimate (log intensity, higher = more binding, comparable within an allelic series).
Turning to TACCGGTA, the binding signal was 8.84 upbm affinity estimate (log intensity, higher = more binding, comparable within an allelic series) with NKX2-5 [1]; 9.99 upbm affinity estimate (log intensity, higher = more binding, comparable within an allelic series) with NKX2-4 [2]; 10.1 upbm affinity estimate (log intensity, higher = more binding, comparable within an allelic series) with NKX2-4 [3]; 9.94 upbm affinity estimate (log intensity, higher = more binding, comparable within an allelic series) with NKX2-4 [4]; 10.1 upbm affinity estimate (log intensity, higher = more binding, comparable within an allelic series) in the assay with NKX2-4 [7]; 8.86 upbm affinity estimate (log intensity, higher = more binding, comparable within an allelic series) with NKX2-5 [9].
Consider CCTGGGCC, for which the binding signal was 8.72 upbm affinity estimate (log intensity, higher = more binding, comparable within an allelic series) in the assay with NKX2-5 [1]; 7.97 upbm affinity estimate (log intensity, higher = more binding, comparable within an allelic series) in the assay with VENTX [10]; 8.01 upbm affinity estimate (log intensity, higher = more binding, comparable within an allelic series) in the assay with VENTX [11]; 7.99 upbm affinity estimate (log intensity, higher = more binding, comparable within an allelic series) with VENTX [12]; 8.87 upbm affinity estimate (log intensity, higher = more binding, comparable within an allelic series) with NKX2-5 [9].
Turning to CTACTTGA, the binding signal in the assay with NKX2-5 [1] is 12.3 upbm affinity estimate (log intensity, higher = more binding, comparable within an allelic series); with NKX2-4 [2] it was 12.6 upbm affinity estimate (log intensity, higher = more binding, comparable within an allelic series); with NKX2-4 [3], 13 upbm affinity estimate (log intensity, higher = more binding, comparable within an allelic series); in the assay with NKX2-4 [4], 12.4 upbm affinity estimate (log intensity, higher = more binding, comparable within an allelic series); with NKX2-6 [5] it was 11.6 upbm affinity estimate (log intensity, higher = more binding, comparable within an allelic series); with NKX2-6 [6] it was 13.3 upbm affinity estimate (log intensity, higher = more binding, comparable within an allelic series). In addition, the binding signal with NKX2-4 [7] was 13.1 upbm affinity estimate (log intensity, higher = more binding, comparable within an allelic series); with NKX2-6 [8] it was 10.5 upbm affinity estimate (log intensity, higher = more binding, comparable within an allelic series); in the assay with NKX2-5 [9], 12.3 upbm affinity estimate (log intensity, higher = more binding, comparable within an allelic series).
In the case of CACTTGAA, the binding signal with NKX2-5 [1] is 13.2 upbm affinity estimate (log intensity, higher = more binding, comparable within an allelic series); with NKX2-4 [2] it was 12.8 upbm affinity estimate (log intensity, higher = more binding, comparable within an allelic series); in the assay with NKX2-4 [3], 13.3 upbm affinity estimate (log intensity, higher = more binding, comparable within an allelic series); in the assay with NKX2-4 [4], 12.7 upbm affinity estimate (log intensity, higher = more binding, comparable within an allelic series); in the assay with NKX2-6 [5], 12.2 upbm affinity estimate (log intensity, higher = more binding, comparable within an allelic series); with NKX2-6 [6] it was 13.9 upbm affinity estimate (log intensity, higher = more binding, comparable within an allelic series). Further, the binding signal was 13.5 upbm affinity estimate (log intensity, higher = more binding, comparable within an allelic series) in the assay with NKX2-4 [7]; 11.4 upbm affinity estimate (log intensity, higher = more binding, comparable within an allelic series) with NKX2-6 [8]; 13.2 upbm affinity estimate (log intensity, higher = more binding, comparable within an allelic series) with NKX2-5 [9].
In the case of CGGTCGGC, the binding signal was 8.67 upbm affinity estimate (log intensity, higher = more binding, comparable within an allelic series) in the assay with NKX2-5 [1]; 8.16 upbm affinity estimate (log intensity, higher = more binding, comparable within an allelic series) with VENTX [10]; 8.35 upbm affinity estimate (log intensity, higher = more binding, comparable within an allelic series) with VENTX [11]; 8.29 upbm affinity estimate (log intensity, higher = more binding, comparable within an allelic series) with VENTX [12]; 8.65 upbm affinity estimate (log intensity, higher = more binding, comparable within an allelic series) with NKX2-5 [9].
